Measured values reported in PubChem BioAssay (NCATS).
For some assays here: Results with a measured potency or affinity are listed apart. Calls of active or inactive are those of the source. Calls come from the whole dose curve.

settings: Ebola virus entry assay, green fluorescence channel

Structure (SMILES)	outcome
Cc1nnc2n1-c1ccc(Cl)cc1C(c1ccccc1)=NC2	inactive
CCC(=O)OC(OP(=O)(CCCCc1ccccc1)CC(=O)N1C[C@H](C2CCCCC2)C[C@H]1C(=O)O)C(C)C (stereo not given in full)	inactive
COc1ccnc(CS(=O)c2nc3cc(OC(F)F)ccc3[nH]2)c1OC (stereo not given)	inactive
O=C(O[C@H]1CN2CCC1CC2)N1CCc2ccccc2[C@@H]1c1ccccc1	inactive
C[C@]12CCC(=O)C=C1CC[C@H]1[C@@H]3CC[C@](O)(C(=O)CO)[C@@]3(C)C[C@H](O)[C@@]12F	inactive
CN(C)CCc1c[nH]c2ccc(Cn3cncn3)cc12	inactive

settings: Ebola virus entry assay, ratio channel readout

Structure (SMILES)	outcome	AC50
Cc1nnc(C(C)C)n1C1C[C@H]2CC[C@@H](C1)N2CC[C@H](NC(=O)C1CCC(F)(F)CC1)c1ccccc1 (stereo not given in full)	inactive	–
Cc1noc(NS(=O)(=O)c2ccc(N)cc2)c1C	inactive	–
C[N+]1(C)CCCC(OC(=O)C(O)(c2ccccc2)c2ccccc2)C1 (stereo not given)	inactive	–
CC(C)(O/N=C(\C(=O)N[C@@H]1C(=O)N2C(C(=O)[O-])=C(C[n+]3ccccc3)CS[C@H]12)c1csc(N)n1)C(=O)O	inactive	–
CCN(CC)C(=O)[C@]1(c2ccccc2)C[C@@H]1CN	inactive	–
NS(=O)(=O)c1cc(Cl)c(Cl)c(S(N)(=O)=O)c1	inactive	–
CCN1CC(CCN2CCOCC2)C(c2ccccc2)(c2ccccc2)C1=O (stereo not given)	inactive	–
Nc1nc(Cl)nc2c1ncn2[C@@H]1O[C@H](CO)[C@@H](O)[C@@H]1F	inactive	–
CCCCC(=O)N(Cc1ccc(-c2ccccc2-c2nn[nH]n2)cc1)[C@@H](C(=O)O)C(C)C	inactive	–
NC(=O)N1c2ccccc2C=Cc2ccccc21	inactive	–
S=c1nc[nH]c2nc[nH]c12	inactive	–
C=C1C(=C/C=C2\CCC[C@]3(C)[C@@H]([C@H](C)CCCC(C)(C)O)CC[C@@H]23)C[C@@H](O)C[C@@H]1O	inactive	–
C=CC(N)CCC(=O)O (stereo not given)	inactive	–
O=C(O)C[C@H](O)C[C@H](O)/C=C/c1c(C2CC2)nc2ccccc2c1-c1ccc(F)cc1	inactive	–
CO[C@H]1C=CO[C@@]2(C)Oc3c(C)c(O)c4c(O)c(c(/C=N/N5CCN(C6CCCC6)CC5)c(O)c4c3C2=O)NC(=O)/C(C)=C\C=C[C@H](C)[C@H](O)[C@@H](C)[C@@H](O)[C@@H](C)[C@H](OC(C)=O)[C@@H]1C	inactive	–
CCOC(=O)[C@H](CCc1ccccc1)N[C@H]1CCCN2CCC[C@@H](C(=O)O)N2C1=O	inactive	–
OCC(S)CS (stereo not given)	inactive	–
Nc1ccc(C(=O)O)c(O)c1	inactive	–
CN1[C@@H]2CC[C@H]1CC(OC(c1ccccc1)c1ccccc1)C2 (stereo not given in full)	–	3.55 µM (active)
CCCCCCCN(CC)CCCC(O)c1ccc(NS(C)(=O)=O)cc1 (stereo not given)	inactive	–
CCOC(=O)CCC(=O)O[C@H]1[C@H](O[C@@H]2[C@@H](C)[C@H](O[C@H]3C[C@@](C)(OC)[C@@H](O)[C@H](C)O3)[C@@H](C)C(=O)O[C@H](CC)[C@@](C)(O)[C@H](O)[C@@H](C)C(=O)[C@H](C)C[C@@]2(C)O)O[C@H](C)C[C@@H]1N(C)C	inactive	–
CO[C@H]1C[C@@H]2CC[C@@H](C)[C@@](O)(O2)C(=O)C(=O)N2CCCC[C@@H]2C(=O)O[C@H]([C@@H](C)C[C@@H]2CC[C@H](O)[C@H](OC)C2)CC(=O)[C@H](C)C=C(C)[C@@H](O)[C@@H](OC)C(=O)[C@H](C)C[C@H](C)C=CC=CC=C1C	inactive	–
CC(C)NCC(O)c1ccc(NS(C)(=O)=O)cc1 (stereo not given)	inactive	–
CC(C)[C@H]1C(=O)N2CCC[C@H]2[C@]2(O)O[C@](NC(=O)[C@@H]3C[C@@H]4c5cccc6[nH]cc(c56)C[C@H]4N(C)C3)(C(C)C)C(=O)N12	inactive	–
CC=CC1=C(C(=O)O)N2C(=O)[C@H](NC(=O)[C@H](N)c3ccc(O)cc3)[C@@H]2SC1	inactive	–
C=CC1=C(C(=O)O)N2C(=O)[C@@H](NC(=O)/C(=N/OCC(=O)O)c3csc(N)n3)[C@H]2SC1 (stereo in doubt)	inactive	–
C[C@@H]1O[C@@H]1P(=O)(O)O	inactive	–
CC[C@H]1OC(=O)[C@H](C)[C@@H](O[C@H]2C[C@@](C)(OC)[C@@H](O)[C@H](C)O2)[C@H](C)[C@@H](O[C@@H]2O[C@H](C)C[C@H](N(C)C)[C@@H]2O)[C@](C)(O)C[C@@H](C)CN(C)[C@H](C)[C@@H](O)[C@]1(C)O	–	2.52 µM (active)
COc1ccc2c(c1)C13CCCC[C@@H]1C(C2)N(C)CC3 (stereo not given in full)	inactive	–
